Results: PubChem BioAssay
Unmarked numbers belong to inactive results. For some of these results: Measured potencies and affinities stand elsewhere. Activity calls are given as the source filed them. Unless noted, how the calls were made is not given here.

How the values were obtained:
[1] = antimalarial activity against Dd2 strain (AID 2302;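 active means growth inhibition above 50% at the single 2 µM test dose, taken to imply half-maximal potency below 2 µM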;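 further: 0% = DMSO untreated growth and 100% = chloroquine plus artemisinin killed control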); details: P. falciparum Dd2 in RBCs, LDH growth readout, 72 h; at 2 µM; stronger effect = higher value
[2] = human hepatoma cell viability loss – ATP luminescence, cytotoxicity control for P. falciparum antimalarial project, primary screen (AID 2303;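 active means inhibition above 50%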;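 further: 0% = DMSO wells and 100% = digitonin-killed cells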); details: HepG2 viability, 24-48 h, at 10 µM, stronger effect = higher value
[3] = target: L-lactate dehydrogenase (Plasmodium falciparum (isolate CDC / Honduras)) (UniProt Q27743); assay: PfLDH activity inhibition – cell lysate, 3D7 strain, counter-screen for P. falciparum growth inhibition project (AID 2304);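 further: 0% = vehicle and 100% = reference inhibitor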; details: P. falciparum 3D7 crude extract, LDH APAD/NBT absorbance; at 2 µM; stronger effect = higher value
[4] = inhibition of 3D7 malaria parasite growth – strain 3D7 (AID 2306);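 further: 0% = DMSO wells and 100% = chloroquine plus artemisinin control wells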; details: P. falciparum 3D7 erythrocytic growth, LDH absorbance, 72 h; at 2 µM; stronger effect = higher value
[5] = target: Calcium-dependent protein kinase 1 (Plasmodium falciparum (isolate 3D7)) (UniProt P62344); assay: PfCDPK1 kinase inhibitors, biochemical, TCAMS library (AID 1159585; cut-off not given, nearly all actives have IC50 up to about 0.98 µM;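 further: inhibitors leave more ATP so luminescence rises with inhibition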); details: recombinant PfCDPK1, Kinase-Glo ATP depletion luminescence
[6] = target: Plasmodium falciparum protein kinase 6 (PK6, PF3D7_1337100) (UniProt Q8IDW1); assay: PfPK6 kinase inhibitors, biochemical, TCAMS library (AID 1159586); details: recombinant PfPK6, Kinase-Glo ATP depletion luminescence
[7] = target: Protein kinase 7 (PK7), Plasmodium falciparum 3D7 (PF3D7_0213400) (UniProt Q7YTF7); assay: inhibition of Plasmodium PK7 catalytic activity – biochemical, TCAMS antimalarial set, Kinase-Glo luminescence (AID 1159587); details: recombinant PfPK7, Kinase-Glo ATP depletion luminescence
[8] = target: Calcium-dependent protein kinase 4 (Plasmodium falciparum (isolate 3D7)) (UniProt Q8IBS5); assay: PfCDPK4 kinase inhibitors, biochemical, TCAMS library (AID 1159588; cut-off not given, nearly all actives have IC50 up to about 0.91 µM); details: recombinant PfCDPK4, Kinase-Glo ATP depletion luminescence
Calcium-dependent protein kinase 4 (Plasmodium falciparum (isolate 3D7)), sequence (Q8IBS5 whole entry, looked up): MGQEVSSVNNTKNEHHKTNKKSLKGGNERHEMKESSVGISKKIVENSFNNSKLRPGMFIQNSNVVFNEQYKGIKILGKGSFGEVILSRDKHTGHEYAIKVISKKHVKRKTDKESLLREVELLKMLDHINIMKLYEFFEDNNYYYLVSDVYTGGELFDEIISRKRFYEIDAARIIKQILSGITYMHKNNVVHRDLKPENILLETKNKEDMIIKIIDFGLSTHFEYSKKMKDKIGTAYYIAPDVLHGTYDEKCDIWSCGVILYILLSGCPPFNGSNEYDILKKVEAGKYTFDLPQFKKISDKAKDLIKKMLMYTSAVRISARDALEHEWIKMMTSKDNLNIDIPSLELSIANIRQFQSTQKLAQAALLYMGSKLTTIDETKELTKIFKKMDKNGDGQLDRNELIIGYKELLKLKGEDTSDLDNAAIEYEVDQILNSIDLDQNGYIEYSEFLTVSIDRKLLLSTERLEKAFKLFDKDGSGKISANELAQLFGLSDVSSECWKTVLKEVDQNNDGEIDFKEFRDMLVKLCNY

Protein kinase 7 (PK7), Plasmodium falciparum 3D7 (PF3D7_0213400), sequence (Q7YTF7 1-343): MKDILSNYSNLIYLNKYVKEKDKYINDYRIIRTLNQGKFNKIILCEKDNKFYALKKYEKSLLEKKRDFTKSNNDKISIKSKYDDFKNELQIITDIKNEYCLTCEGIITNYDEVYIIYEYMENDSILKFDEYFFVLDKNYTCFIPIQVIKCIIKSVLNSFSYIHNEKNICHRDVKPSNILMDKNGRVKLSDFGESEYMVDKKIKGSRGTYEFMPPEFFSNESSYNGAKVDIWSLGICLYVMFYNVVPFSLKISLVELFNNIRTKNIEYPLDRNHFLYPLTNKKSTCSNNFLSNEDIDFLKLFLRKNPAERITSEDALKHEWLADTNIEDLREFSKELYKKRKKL
Plasmodium falciparum protein kinase 6 (PK6, PF3D7_1337100), sequence (Q8IDW1 1-305): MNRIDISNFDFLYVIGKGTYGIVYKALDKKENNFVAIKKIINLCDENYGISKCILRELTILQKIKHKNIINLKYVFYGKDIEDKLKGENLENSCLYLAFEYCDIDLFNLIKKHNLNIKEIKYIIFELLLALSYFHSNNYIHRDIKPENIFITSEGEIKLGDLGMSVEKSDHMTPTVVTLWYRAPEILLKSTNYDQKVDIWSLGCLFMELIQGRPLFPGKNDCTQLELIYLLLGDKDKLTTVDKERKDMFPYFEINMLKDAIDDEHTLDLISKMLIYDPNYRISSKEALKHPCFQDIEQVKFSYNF
Calcium-dependent protein kinase 1 (Plasmodium falciparum (isolate 3D7)), sequence (P62344 whole entry, looked up): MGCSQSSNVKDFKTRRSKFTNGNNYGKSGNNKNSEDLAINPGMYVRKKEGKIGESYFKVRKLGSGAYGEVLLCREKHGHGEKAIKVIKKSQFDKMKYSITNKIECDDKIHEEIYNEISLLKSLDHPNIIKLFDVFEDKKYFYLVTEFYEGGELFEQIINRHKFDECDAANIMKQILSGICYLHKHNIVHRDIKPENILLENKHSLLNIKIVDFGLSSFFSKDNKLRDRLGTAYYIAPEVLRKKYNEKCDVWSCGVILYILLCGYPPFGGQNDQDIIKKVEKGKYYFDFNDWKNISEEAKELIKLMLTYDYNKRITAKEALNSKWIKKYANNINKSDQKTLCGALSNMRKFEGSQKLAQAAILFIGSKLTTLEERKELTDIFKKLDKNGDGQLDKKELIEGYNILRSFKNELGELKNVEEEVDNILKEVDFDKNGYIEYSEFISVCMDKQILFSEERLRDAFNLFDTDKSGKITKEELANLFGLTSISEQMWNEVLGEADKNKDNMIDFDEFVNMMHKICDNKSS
L-lactate dehydrogenase (Plasmodium falciparum (isolate CDC / Honduras)), sequence (Q27743 whole entry, looked up): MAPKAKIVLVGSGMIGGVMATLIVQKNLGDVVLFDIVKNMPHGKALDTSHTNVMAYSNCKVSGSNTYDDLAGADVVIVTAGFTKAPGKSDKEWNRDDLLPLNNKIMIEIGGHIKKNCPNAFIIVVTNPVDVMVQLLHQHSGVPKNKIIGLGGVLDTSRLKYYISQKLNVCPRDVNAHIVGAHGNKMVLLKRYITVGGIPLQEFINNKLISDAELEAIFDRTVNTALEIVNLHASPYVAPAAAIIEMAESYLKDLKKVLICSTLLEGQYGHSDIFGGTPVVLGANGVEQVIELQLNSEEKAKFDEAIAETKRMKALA

C=CCn1c(SCc2c(C)noc2C)nc2scc(-c3cccs3)c2c1=O
growth inhibition [1]: 34%
inhibition [2]: 13%
inhibition [3]: 0%
growth inhibition [4]: 88% (active)
outcome [5]: inactive
outcome [6]: inactive
outcome [7]: inactive
outcome [8]: inactive

Cc1nc2sccn2c1C(=O)NCCc1ccccc1Cl
growth inhibition [1]: 1%
inhibition [2]: 6%
inhibition [3]: 3%
growth inhibition [4]: 96% (active)
outcome [5]: inactive
outcome [6]: inactive
outcome [7]: inactive
outcome [8]: inactive

COc1ccc(-c2ccc(NC(=O)c3cccc(C#N)c3)cc2)cc1CN1CCC(O)CC1
growth inhibition [1]: 84% (active)
inhibition [2]: 21%
inhibition [3]: 7%
growth inhibition [4]: 101% (active)
outcome [5]: inactive
outcome [6]: inactive
outcome [7]: inactive
outcome [8]: inactive

CCCCOc1ccc(/C=C/c2ccc(-c3c(C)[nH]c(C)c(Cl)c3=O)s2)cc1
growth inhibition [1]: 96% (active)
inhibition [2]: -4%
inhibition [3]: -2%
growth inhibition [4]: 97% (active)
outcome [5]: inactive
outcome [6]: inactive
outcome [7]: inactive
outcome [8]: inactive

O=C(NC1CCCCC1)N(Cc1cccc(-c2cccc(CNC3CCCC3)c2)c1)C1CCN(Cc2ccccc2)CC1
growth inhibition [1]: 90% (active)
inhibition [2]: 64% (active)
inhibition [3]: -7%
growth inhibition [4]: 96% (active)
outcome [5]: inactive
outcome [6]: inactive
outcome [7]: inactive
outcome [8]: inactive

Fc1ccc2nc(-c3cccc(-c4ccc(CN5CCC(CCN6CCCCC6)CC5)cc4)c3)[nH]c2c1
growth inhibition [1]: 100% (active)
inhibition [2]: 91% (active)
inhibition [3]: -2%
growth inhibition [4]: 101% (active)
outcome [5]: inactive
outcome [6]: inactive
outcome [7]: inactive
outcome [8]: inactive

CCOc1ccc(C=CC(=O)Nc2ccc3nc(N4CCN(C)CC4)cc(C)c3c2)cc1OC
growth inhibition [1]: 70% (active)
inhibition [2]: -2%
inhibition [3]: -10%
growth inhibition [4]: 102% (active)
outcome [5]: inactive
outcome [6]: inactive
outcome [7]: inactive
outcome [8]: inactive

COc1ccccc1-c1cccc(CNC2CCN(CC3Cn4c(=O)ccc5ccc(F)c3c54)CC2)c1 (stereo not drawn)
growth inhibition [1]: -1%
inhibition [2]: 30%
inhibition [3]: 3%
growth inhibition [4]: 91% (active)
outcome [5]: inactive
outcome [6]: inactive
outcome [7]: inactive
outcome [8]: inactive

COc1ccc2nc(C)cc(NN=Cc3cc(OC)c(OC)cc3OC)c2c1
growth inhibition [1]: 56% (active)
inhibition [2]: 1%
inhibition [3]: 5%
growth inhibition [4]: 100% (active)
outcome [5]: inactive
outcome [6]: inactive
outcome [7]: inactive
outcome [8]: inactive

O=C1CCCC1Sc1nc2ccccc2c(=O)n1-c1ccc(Cl)c(Cl)c1 (stereo not drawn)
growth inhibition [1]: 42%
inhibition [2]: 10%
inhibition [3]: 0%
growth inhibition [4]: 97% (active)
outcome [5]: inactive
outcome [6]: inactive
outcome [7]: inactive
outcome [8]: inactive

COc1ccc(Nc2nccc(N3CCC(NC(=O)c4cc5ccccc5s4)C3)n2)cc1 (stereo not drawn)
growth inhibition [1]: 86% (active)
inhibition [2]: 1%
inhibition [3]: 4%
growth inhibition [4]: 99% (active)
outcome [5]: inactive
outcome [6]: inactive
outcome [7]: inactive
outcome [8]: inactive

COc1ccc(O)c(C(=O)c2cnc3c(c2)c(-c2ccc(F)cc2)c(C#N)c(=O)n3C)c1
growth inhibition [1]: 14%
inhibition [2]: 7%
inhibition [3]: -2%
growth inhibition [4]: 92% (active)
outcome [5]: inactive
outcome [6]: inactive
outcome [7]: inactive
outcome [8]: inactive

O=C(Nc1ccc(Cl)cc1)Nc1ccc(-c2csc(-c3nc4ccccc4[nH]3)c2)cc1
growth inhibition [1]: 40%
inhibition [2]: 59% (active)
inhibition [3]: -4%
growth inhibition [4]: 90% (active)
outcome [5]: inactive
outcome [6]: inactive
outcome [7]: inactive
outcome [8]: inactive

COc1c(C2CCN(CCCCNC(=O)c3ccc(-c4ccc(C#N)cc4)c(O)c3)CC2)ccc2c1CCCC2
growth inhibition [1]: 78% (active)
inhibition [2]: 35%
inhibition [3]: -2%
growth inhibition [4]: 100% (active)
outcome [5]: inactive
outcome [6]: inactive
outcome [7]: inactive
outcome [8]: inactive

OCCNc1nc(Nc2cccc(O)c2)nc2ccccc12
growth inhibition [1]: 55% (active)
inhibition [2]: 3%
inhibition [3]: 3%
growth inhibition [4]: 96% (active)
outcome [5]: inactive
outcome [6]: inactive
outcome [7]: inactive
outcome [8]: inactive

Oc1ccc(CCCNc2nc(NCc3ccccc3-c3ccccc3)nc(N3CCNCC3)n2)cc1
growth inhibition [1]: 48%
inhibition [2]: 39%
inhibition [3]: 5%
growth inhibition [4]: 94% (active)
outcome [5]: inactive
outcome [6]: inactive
outcome [7]: inactive
outcome [8]: inactive

CCCC(=O)NC(c1cccs1)c1cc(Cl)c2cccnc2c1O (stereo not drawn)
growth inhibition [1]: 61% (active)
inhibition [2]: 51% (active)
inhibition [3]: -4%
growth inhibition [4]: 87% (active)
outcome [5]: inactive
outcome [6]: inactive
outcome [7]: inactive
outcome [8]: inactive

Cc1ccc(NC(=O)Nc2ccc(Cl)cc2)cc1-c1ccc(C(=O)Nc2ccncc2)cc1
growth inhibition [1]: 63% (active)
inhibition [2]: 54% (active)
inhibition [3]: -1%
growth inhibition [4]: 99% (active)
outcome [5]: inactive
outcome [6]: inactive
outcome [7]: inactive
outcome [8]: inactive

COc1ccccc1C1CCN(CCCCNC(=O)c2ccc(/C=C/c3cc(Cl)cc(Cl)c3)cc2)CC1
growth inhibition [1]: 30%
inhibition [2]: 36%
inhibition [3]: 9%
growth inhibition [4]: 96% (active)
outcome [5]: inactive
outcome [6]: inactive
outcome [7]: inactive
outcome [8]: inactive

COc1ccc(S(=O)(=O)NC2CCN(c3ccnc4cc(Cl)ccc34)C2)cc1 (stereo not drawn)
growth inhibition [1]: 86% (active)
inhibition [2]: 12%
inhibition [3]: -2%
growth inhibition [4]: 100% (active)
outcome [5]: inactive
outcome [6]: inactive
outcome [7]: inactive
outcome [8]: inactive

CC(C)NCc1ccc(-c2cccc(NC(=O)c3ccc(Cl)cc3)c2)cc1
growth inhibition [1]: 82% (active)
inhibition [2]: 20%
inhibition [3]: -7%
growth inhibition [4]: 100% (active)
outcome [5]: inactive
outcome [6]: inactive
outcome [7]: inactive
outcome [8]: inactive

CCCCCNc1nc(Nc2ccccc2C)nc2ccccc12
growth inhibition [1]: 30%
inhibition [2]: 5%
inhibition [3]: -7%
growth inhibition [4]: 100% (active)
outcome [5]: inactive
outcome [6]: inactive
outcome [7]: inactive
outcome [8]: inactive

COc1cc(CNC[C@@H](O)[C@H](Cc2ccccc2)NC(=O)c2cc(OC(C)C)cc(N3CCCCS3(=O)=O)c2)cc(OC)c1
growth inhibition [1]: 94% (active)
inhibition [2]: 7%
inhibition [3]: 4%
growth inhibition [4]: 100% (active)
outcome [5]: inactive
outcome [6]: inactive
outcome [7]: inactive
outcome [8]: inactive

Cc1ccc2nc(-c3ccccc3Nc3ccnc4cc(-c5nccs5)ccc34)[nH]c2c1
growth inhibition [1]: 100% (active)
inhibition [2]: 40%
inhibition [3]: -5%
growth inhibition [4]: 101% (active)
outcome [5]: inactive
outcome [6]: inactive
outcome [7]: inactive
outcome [8]: inactive

COc1cccc(Nc2nc(NCCO)c3ccccc3n2)c1
growth inhibition [1]: 88% (active)
inhibition [2]: 1%
inhibition [3]: -6%
growth inhibition [4]: 99% (active)
outcome [5]: inactive
outcome [6]: inactive
outcome [7]: inactive
outcome [8]: inactive

CCNc1cc(C(=O)N[C@@H](Cc2ccccc2)[C@H](O)CNC2(CC)CCCCC2)cc(N2CCCCS2(=O)=O)c1
growth inhibition [1]: 98% (active)
inhibition [2]: 3%
inhibition [3]: -3%
growth inhibition [4]: 98% (active)
outcome [5]: inactive
outcome [6]: inactive
outcome [7]: inactive
outcome [8]: inactive

O=C(Nc1ccc(OC2CCN(Cc3ccsc3)C2)c(Cl)c1)c1ccco1 (stereo not drawn)
growth inhibition [1]: 96% (active)
inhibition [2]: -6%
inhibition [3]: -5%
growth inhibition [4]: 93% (active)
outcome [5]: inactive
outcome [6]: inactive
outcome [7]: inactive
outcome [8]: inactive

Cc1cccc2[nH]c(-c3cccc(-c4ccc(NC(=O)Nc5ccsc5)cc4)c3)nc12
growth inhibition [1]: 99% (active)
inhibition [2]: 27%
inhibition [3]: 0%
growth inhibition [4]: 100% (active)
outcome [5]: inactive
outcome [6]: inactive
outcome [7]: inactive
outcome [8]: inactive

O=C(O)c1ccc(-c2c[nH]c3ncc(-c4ccc(Cl)cc4)cc23)cc1
growth inhibition [1]: 99% (active)
inhibition [2]: 39%
inhibition [3]: 7%
growth inhibition [4]: 97% (active)
outcome [5]: inactive
outcome [6]: inactive
outcome [7]: inactive
outcome [8]: inactive

Cc1cc(C)cc(Oc2c(C(F)(F)F)oc3c(CN4CC(C)OC(C)C4)c(O)ccc3c2=O)c1 (stereo not drawn)
growth inhibition [1]: 54% (active)
inhibition [2]: 5%
inhibition [3]: 1%
growth inhibition [4]: 89% (active)
outcome [5]: inactive
outcome [6]: inactive
outcome [7]: inactive
outcome [8]: inactive

CNC(=O)c1cnc(Nc2ccc(N3CCN(C)CC3)cc2)nc1Nc1cccc(OC)c1
growth inhibition [1]: 101% (active)
inhibition [2]: 19%
inhibition [3]: 5%
growth inhibition [4]: 100% (active)
outcome [5]: inactive
outcome [6]: inactive
outcome [7]: inactive
outcome [8]: inactive

COc1ccc2ncc(F)c(CCN3C[C@H](CNCc4ccc5c(c4)OCCO5)[C@H](O)C3)c2n1
growth inhibition [1]: 35%
inhibition [2]: 18%
inhibition [3]: 7%
growth inhibition [4]: 94% (active)
outcome [5]: inactive
outcome [6]: inactive
outcome [7]: inactive
outcome [8]: inactive

N#CC1(CCCNCCc2ccc(O)cc2)CCCc2c(O)cccc21 (stereo not drawn)
growth inhibition [1]: 3%
inhibition [2]: -2%
inhibition [3]: -5%
growth inhibition [4]: 95% (active)
outcome [5]: inactive
outcome [6]: inactive
outcome [7]: inactive
outcome [8]: inactive

O=C(/C=C/c1cccs1)NCC(NCCCNc1cc(=O)c2ccccc2[nH]1)c1cc(Br)cc(Br)c1 (stereo not drawn)
growth inhibition [1]: 58% (active)
inhibition [2]: 0%
inhibition [3]: 0%
growth inhibition [4]: 100% (active)
outcome [5]: inactive
outcome [6]: inactive
outcome [7]: inactive
outcome [8]: inactive

N=c1c2c(n(Cc3cccc(Cl)c3)c3c1CCC3)CCCC2
growth inhibition [1]: 86% (active)
inhibition [2]: -5%
inhibition [3]: -1%
growth inhibition [4]: 97% (active)
outcome [5]: inactive
outcome [6]: inactive
outcome [7]: inactive
outcome [8]: inactive

Cn1cnc2nc(NCCc3ccccc3)nc(NCc3cccc4ccccc34)c21
growth inhibition [1]: 98% (active)
inhibition [2]: 16%
inhibition [3]: -2%
growth inhibition [4]: 95% (active)
outcome [5]: inactive
outcome [6]: inactive
outcome [7]: inactive
outcome [8]: inactive

N#Cc1cccc(CN2CCCN(c3ccc(NC(=O)c4cccs4)cc3)CC2)c1
growth inhibition [1]: 95% (active)
inhibition [2]: -2%
inhibition [3]: -2%
growth inhibition [4]: 96% (active)
outcome [5]: inactive
outcome [6]: inactive
outcome [7]: inactive
outcome [8]: inactive

O=S(=O)(NCCN1CCCC1)c1ccc(-c2cccc(CNCCc3cccs3)c2)cc1
growth inhibition [1]: 30%
inhibition [2]: 41%
inhibition [3]: -1%
growth inhibition [4]: 95% (active)
outcome [5]: inactive
outcome [6]: inactive
outcome [7]: inactive
outcome [8]: inactive

Cc1cc(CN2CC[C@H](NC(=O)c3ccc(Cl)c(Cl)c3)C2)ccc1OC1CCN(Cc2ccccc2)CC1
growth inhibition [1]: 29%
inhibition [2]: 59% (active)
inhibition [3]: -2%
growth inhibition [4]: 98% (active)
outcome [5]: inactive
outcome [6]: inactive
outcome [7]: inactive
outcome [8]: inactive

CCc1[nH]nc(C(=O)Nc2cccc(N3CCCC3)c2)c1C
growth inhibition [1]: 52% (active)
inhibition [2]: 15%
inhibition [3]: 1%
growth inhibition [4]: 81% (active)
outcome [5]: inactive
outcome [6]: inactive
outcome [7]: inactive
outcome [8]: inactive

Cc1cc(N[C@@H](Cc2ccccc2)C(=O)NCc2cccs2)nc(NCC2CCCCC2)n1
growth inhibition [1]: 92% (active)
inhibition [2]: -5%
inhibition [3]: 0%
growth inhibition [4]: 100% (active)
outcome [5]: inactive
outcome [6]: inactive
outcome [7]: inactive
outcome [8]: inactive
